TRHR PAM – allosterically enhances the human TRH receptor; P34981; TRHR cells, fluo-8 calcium fluorescence, EC20 TRH enhancement; enhancement, % at 2 µM; 360,000 tested, 0.66% active; AID 493056; in the data active = enhancement above about 30%; note: 0% is about no effect
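TRHR-expressing cells loaded with fluo-8 calcium dye were read kinetically (ex 480/em 530) during compound addition, then stimulated with an EC20 of TRH (10 nM final). Enhancement of the Gq-mediated intracellular calcium response was scored.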
TRHR ag – activates the human TRH receptor | P34981 | TRHR cells, calcium flux fluo-8, FDSS agonist mode | activation, % at 2 µM | 360,000 tested, 0.18% active; note: 0% is about no effect
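Fluo-8-loaded TRHR cells; 10 s baseline, compound added, kinetic Ca2+ fluorescence read 1/s, agonist mode.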
Epigenetic reg – epigenetic control regulation, reporter derepression | murine LDR cells, GFP reporter derepression, 30 h | Potency, µM (titrated, usually from 53.9 µM), for the others: at the highest dose GFP activation, usual class: activators | 280,000 tested, 0.2% active | AID 1865; active = well fitted activation curve with a large enough effect; note: potency is the fitted concentration of half-maximal effect; % of control where 0% means no effect; nearly all actives have a fitted effect of over 60% in size
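In this reporter-derepression format, murine cells bearing a silenced integrated CMV-GFP locus incubate with test compound (30 h, 37 C), then are washed and imaged; fluorescent objects of 20–120 um count as induced cells.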
D1 agonist – activates the human D1 dopamine receptor. P21728. HEK293 T-REx D1 cells, calcium flux, agonist mode. activation, % at 2 µM. 360,000 tested, 1% active. AID 504660; note: 0% is about no effect
Target sequence (P21728 whole entry, looked up): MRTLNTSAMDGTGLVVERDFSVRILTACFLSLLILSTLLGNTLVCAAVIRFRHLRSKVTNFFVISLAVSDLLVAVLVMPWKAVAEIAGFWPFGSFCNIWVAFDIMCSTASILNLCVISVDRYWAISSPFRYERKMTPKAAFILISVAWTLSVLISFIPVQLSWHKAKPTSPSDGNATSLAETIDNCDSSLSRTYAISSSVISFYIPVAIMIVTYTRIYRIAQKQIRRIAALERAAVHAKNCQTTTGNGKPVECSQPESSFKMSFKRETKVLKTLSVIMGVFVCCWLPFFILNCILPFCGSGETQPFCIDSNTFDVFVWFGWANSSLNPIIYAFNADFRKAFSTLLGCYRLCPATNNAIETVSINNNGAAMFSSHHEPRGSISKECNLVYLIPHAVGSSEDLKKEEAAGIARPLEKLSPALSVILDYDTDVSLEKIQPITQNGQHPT
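Inducible HEK293 T-REx D1 cells, force-coupled to calcium signalling, were plated at 4000 cells/well with tetracycline and held overnight at 30 C. After no-wash calcium dye loading, compound-evoked calcium rise over 180 s flagged agonists.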
D1 antag – human D1 dopamine receptor antagonism. activity change, negative = inhibition, % at 10 µM. 360,000 tested, 3.2% active. HEK293 TREx D1 cells, calcium flux, dopamine EC80; active compounds read low; in the data active = activity change below about -30%; note: % is set by controls: 0 for no effect and ±100 for the full control effect
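Tetracycline-induced HEK293 T-REx cells with force-coupled D1 receptor were loaded with a no-wash calcium dye. Compound was added after a 10 s baseline and read kinetically for 180 s; EC80 dopamine was then added and calcium flux followed another 180 s.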
D1 potentiator – potentiators of human D1 dopamine receptor; P21728; HEK293 TREx D1 cells, calcium flux, dopamine EC20 potentiation; potentiation, % at 10 µM; 360,000 tested, 0.036% active; AID 504651; in the data active = potentiation above about 30%; note: 0% is about no effect
The depositor's hits bear a star; · = no result given; ! = not active in a repeat; [ ] = remark or other dose. Most compounds without a hit are left out; they make up all but 4.6% or so of the library. Cut-off read from the data, not from the text of the source, unless noted: active = activation above about 30%; inactive = the rest.

SMILES	TRHR PAM	TRHR ag	Epigenetic reg	D1 agonist	D1 antag	D1 potentiator
CCC(Sc1nncn2c1cc1oc(C)cc12)C(=O)Nc1ccc(F)cc1 (centres undefined)	17	0	12%	0	-20	2
COc1ccccc1NC(=O)CSc1ncc2c(n1)-c1cc(Cl)ccc1N(Cc1ccccc1)S2(=O)=O	-5	2	5%	7	-33*	-7
Cc1cc2c(cc1S(=O)(=O)Nc1cccc(Cl)c1C)n(C)c(=O)c(=O)n2C	-2	0	0%	-1	2	1
CCOC(=O)C1CCCN(C(=O)Cn2ncc3c(C)n(Cc4ccccc4Cl)c(C)c3c2=O)C1 (centres undefined)	-3	-1	-1%	13	-13	-3
O=C(Nc1nc(-c2ccc(Br)cc2)ns1)c1ccccc1F	-2	1	6%	3	-6	-2
Cc1ccc(Cn2c(C)c3cnn(CC(=O)NCCc4ccc(Cl)cc4)c(=O)c3c2C)cc1	5	0	1%	-1	0	-2
Cc1cc(CNC(=O)c2cccc([N+](=O)[O-])c2C)c2ccccc2n1	4	0	-1%	26	-46*	-7
Cc1cccc(N(C)C(=O)CSc2nc3ncccc3o2)c1	-5	0	1%	2	-3	3
CN(CCOc1ccccc1)S(=O)(=O)c1ccc2oc3ccccc3c2c1	3	-1	0%	40*	-43*	7
CN[C@@H]1[C@H](O[C@H]2[C@@H](O[C@@H]3[C@@H](O)[C@@H](O)[C@@H](N=C(N)N)[C@@H](O)[C@@H]3N=C(N)N)O[C@@H](C)[C@]2(O)CO)O[C@H](CO)[C@@H](O)[C@@H]1O	·	·	0%[16.9 µM]	·	·	·
CCc1cc2c(nc1CC)CCN(CC/C(C)=N/O[C@@H](C)c1cn([C@H](CO)Cc3ccccc3)nn1)C2	·	·	0%[10.1 µM]	·	·	·
CCc1cccc(C)c1NC(=O)CN1C(=O)c2c(c3ccccc3n2C)C1c1ccc(OC)cc1 (centres undefined)	-3	0	-1%	4	7	-1
C[C@]12CC[C@H]3c4ccc(OC[C@H]5CO5)cc4CC[C@H]3[C@H]1CC[C@@H]2O	·	·	1%[10.1 µM]	·	·	·
Cc1cn(C)c(CC(=O)NCc2cccc(Cl)c2)c1C(=O)O	11	0	1%	0	17	-1
COc1ccc(CCNC(=O)Cc2c(C)c3c(cc(C)c4c(C)c(C)oc43)oc2=O)cc1	-3	0	10%	0	-7	0
Cc1ccc(CCNC(=O)Cn2nc(C)c3c(C)n(-c4ccc(C)cc4)nc3c2=O)cc1	2	-1	-2%	3	-17	0
CC(=O)c1ccc(N2CCN(C(=S)Nc3ccc(Oc4ccccc4)cc3)CC2)cc1	1	0	15%	6	-33*	-3
CC(C)c1ccc(CNCc2ccccc2)cc1	-2	1	1%	50*	-7	-3
Cc1ccc(NC(=O)CCC(=O)N2Cc3ccccc3Oc3ncccc32)cc1	-5	1	-1%	4	-15	-5
CN(C(=O)c1ccc(NC(=O)Cc2cccc(NC(=O)C3CCCN(C(=O)CCc4ccccc4)C3)c2)cc1)C1CCCC1 (centres undefined)	-1	1	·	4	6	2
COc1ccc2[nH]c(=O)c(CN(Cc3ccccc3)C(=S)NCC3CCCO3)cc2c1 (centres undefined)	35*	-1	3%	2	3	8
CC1c2[nH]c3ccccc3c2CCN1C(=O)Nc1ccccc1 (centres undefined)	-4	1	-3%	13	-36*	-5
S=C(Nc1ccccc1Cl)NC1CC2CCCC(C1)N2C1CC1 (centres undefined)	-6	1	14%	4	-54*	-4
Cc1ccc(N2CC(C)Cn3c2nc2c3c(=O)n(Cc3cccc(Cl)c3)c(=O)n2C)cc1 (centres undefined)	5	0	-5%	3	8	-2
COc1ccc(NC(=O)c2ccc3c(SCC(=O)O)c4c(nc3c2)CCC4)c(OC)c1	4	0	0%	2	-35*	1
SMILES	TRHR PAM	TRHR ag	Epigenetic reg	D1 agonist	D1 antag	D1 potentiator
CC(C)NC(=S)Nc1ccc(Oc2ccccc2)cc1	4	0	-4%	30*	-29	-10
O=C(Nc1ccc(S(=O)(=O)NCc2ccco2)cc1)c1ccc(F)cc1	-5	0	·	3	-35*	-8
Cc1ccccc1OCC(=O)Nc1ccc(Cc2ccncc2)cc1	2	0	0%	16	-44*	-3
CC(C)CN(C(=O)COC(=O)c1ccc([N+](=O)[O-])o1)C1CCS(=O)(=O)C1 (centres undefined)	0	1	-1%	2	-32*	-7
COc1ccc(-n2c(SCc3ccccc3F)nc3c([nH]c4ccccc43)c2=O)cc1OC	7	1	7%	2	18	-2
Cc1nc(-c2ccc(C)c(S(=O)(=O)N3CCC(C(=O)NCc4ccc(Cl)cc4)CC3)c2)no1	30*	0	1%	1	-17	2
Cc1cc(N2CCCCC2)nc(NCc2ccccc2)n1	-19	15	0%	81*	-50*	-8
Cc1ccc(Cl)cc1N1CCN(C(=O)CCCn2c(=O)[nH]c3ccc(Br)cc3c2=O)CC1	0	1	-2%	-1	7	0
COc1cc2c(cc1OC)-c1c(oc3cc(O)cc(O)c3c1=O)CO2	·	·	3%	·	·	·
O=C(NCCc1csc(-c2cccc(F)c2)n1)c1cccs1	-3	0	0%	6	-62*	-5
CCCCNC(=O)c1ccc(Cc2nc3ccccc3[nH]2)cc1	·	·	-2%	·	·	·
Cc1c(NS(=O)(=O)c2cccc([N+](=O)[O-])c2)c(=O)n(-c2ccccc2)n1C	3	0	·	0	2	-3
O=C(COC(=O)CSc1nnc(-c2ccc(Cl)cc2)o1)NCc1ccc2c(c1)OCO2	-3	-2	0%	4	-36*	-17
CCOc1ccccc1CNS(=O)(=O)c1ccc2c(c1)C(C)(C)C(=O)N2C	1	0	15%	3	-35*!	0
CC1(c2ccc(OC(F)F)cc2)NC(=O)N(/N=C/c2c(O)ccc3ccccc23)C1=O (centres undefined)	-1	4	-1%	32*	29	-1
C=CC[n+]1c(-c2ccc(C)cc2)csc1Nc1ccc(NC(C)=O)cc1	-1	0	-1%	5	-47*	-14
CCO/C=N/c1c(C#N)c(CC#N)nn1-c1ccccc1	-1	0	0%	3	-33*	-6
CC(C)c1ccc(N2C(=O)CSC23C(=O)N(Cc2ccccc2)c2ccccc23)cc1 (centres undefined)	0	1	-7%	8	-7	-2
CC1(C)C(C#N)=C(N)OC2=C1C(=O)CCC2	2	1	-2%	1	-15	-2
COc1ccc(NC(=O)Cn2nnc(C(=O)Nc3ccccc3C)c2N)cc1	3	0	-1%	1	-64*	-6
O=C(Cc1coc2cc3c(cc12)CCC3)NC1CCCCCCC1	8	1	1%	5	-51*	1
COc1ccc(CNC(=O)Cn2nc(N3CCN(c4ccccc4)CC3)ccc2=O)c(OC)c1	-3	-1	0%	1	32	0
